Pf growth 96h: inhibits malaria parasite growth, 96 h; P. falciparum luciferase reporter growth, 96 h; Potency, µM (series often up to 28.7 µM), for the others: top-dose activity change, negative = inhibition, most hits filed as inhibitors; actives 6.9% (n = 320,000); note: potency is the fitted concentration of half-maximal effect; % is set by controls: 0 for no effect and ±100 for the full control effect
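Infected RBCs, 2% Hct / 0.05% parasitemia final; luciferase-reporter P. falciparum; cpd 96 h, 37 C, 5% CO2; luciferase detection reagent; luminescence.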
SARS PLpro yeast: inhibitors of SARS-CoV papain-like protease in yeast; S. cerevisiae expressing SARS-CoV PLpro, growth rescue; Potency, µM (titrated, usually from 32.9 µM), for inactives: at the highest dose activity, positive = growth rescue, most hits filed as activators; actives 0.19% (n = 330,000); AID 485353; calls by dose curve; note: potency is the fitted concentration of half-maximal effect; 0% is about no effect; nearly all actives have a fitted effect of over 55% in size
Pf growth 48h: P. falciparum growth inhibition at 48 hours (one generation); P. falciparum luciferase growth in erythrocytes, 48 h; Potency, µM (highest dose often 28.7 µM), for the others: top-dose activity change, negative = inhibition, most hits filed as inhibitors; actives 5.9% (n = 310,000); note: potency is the fitted concentration of half-maximal effect; % is set by controls: 0 for no effect and ±100 for the full control effect
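Growth was read as firefly luciferase luminescence after a 48 h, 37 C, 5% CO2 exposure of compounds to reporter-bearing P. falciparum cultures (0.1% parasitemia, 2% hematocrit final) in Albumax-supplemented RPMI 1640.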
Cycloheximide cs: affects cycloheximide protein synthesis inhibition readout, counter-screen; cell reporter, cycloheximide protein synthesis inhibition counterscreen; max response, %; actives 12% (n = 300,000); in the data active = max response mostly above about 13%, no sharp cut-off; inactive = mostly below about 14%; note: read at 38.3 µM for the half of the compounds with a filed dose; 0% is about no effect
Shiga inhibitor: blocks Shiga toxin action in Vero cells | inhibition, % at 38.7 µM | actives 9.2% (n = 290,000) | Vero cells, Shiga toxin protein synthesis inhibition reporter; in the data active = inhibition mostly above about 28%, no sharp cut-off; inactive = mostly below about 43%; note: 0% is about no effect
AMA1 RON2 block: disrupts binding of P. falciparum AMA1 to RON2. AlphaScreen AMA1-biotinylated RON2 peptide binding. actives 0.2% (n = 360,000). Potency, µM (doses to about 58.2 µM), for inactives: at the top dose activity change, negative = inhibition, actives largely listed as inhibitors;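 note: potency is the fitted concentration of half-maximal effect; 0% = vehicle wells and -100% = peptide control; nearly all actives have a fitted effect of over 45% in size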
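AMA1 (3D7) with his tag at 25 nM final met compounds first, then biotinylated RON2 peptide at 25 nM; detection used donor plus acceptor beads, 10 µg/mL apiece, read by AlphaScreen after 30 min at room temperature.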
The depositor's hits bear a star; ? = inconclusive; / = not tested or not shown; [ ] = another dose, or the depositor's remark. Rows were chosen to be rich in hits. Some 19% of all compounds tested hit in one or more screens of this group. Unless noted, calls come from the whole dose curve; as a rule, active = well fitted curve in the direction sought with a large enough effect; inconclusive = small, poorly fitted or top-dose-only effect, or another doubt; inactive = no such curve, though single readings can be large; an effect the other way counts as inactive or inconclusive.

SMILES | Pf growth 96h | SARS PLpro yeast | Pf growth 48h | Cycloheximide cs | Shiga inhibitor | AMA1 RON2 block
COc1cccc(N2CC(NS(=O)(=O)c3cccnc3)CC2=O)c1 (stereo unspecified) | 11% | 2% | 15% | / | / | -8%
COC(=O)N/N=C\c1cc(Br)ccc1OCc1ccccc1 | 51% | -34% | 17% | 20 | -3 | 16%
Cc1cc(=O)c2ccccc2s1 | -5% | -4% | 12% | 7 | 9 | -4%
COc1ccccc1C(=O)NCC(=O)N1CCN(S(=O)(=O)c2ccccc2C(F)(F)F)CC1 | 8.3µM* | 6% | ? | / | / | -8%
CC(OC(=O)c1ccc(NC(=O)CC#N)cc1)C(=O)NC(c1ccccc1)c1ccccc1 (stereo unspecified) | / | -1% | / | / | / | 7%
COc1ccc(NC(=O)CN(C)C(=O)c2cn(-c3ccccc3)nc2-c2cccnc2)cc1 | ? | / | 8.3µM* | / | / | 76%
O=C(c1cc(Br)ccc1O)N1CCN(S(=O)(=O)Cc2ccccc2)CC1 | ? | 3% | ? | / | / | -1%
CC(=O)c1sc(NC(=O)COc2ccc([N+](=O)[O-])cc2)nc1C | 15µM* | 1% | 16% | 3 | -1 | -4%
CCc1ccc(-c2cc(C(=O)Nn3cnnc3)c3ccccc3n2)cc1 | ? | -17% | / | -3 | -22 | 0%
COc1ccc(/C=N\N2CCN(Cc3ccccc3Cl)CC2)cc1 | 275% | -1% | -2% | -3 | -5 | 15%
COc1cccc(CNC(=O)Cn2ncn3cccc3c2=O)c1OC | 6% | 4% | 6% | 11* | 26* | -8%
Cc1ccn2cc(-c3cccc(NC(=O)CCC(=O)O)c3)nc2c1 | 64% | -11% | 91% | 0 | 5 | -3%
CC(C)(C)NC(=O)CSc1nnnn1C(C)(C)C | 6% | -5% | 15% | 25* | 32* | 22%
CS(=O)(=O)c1[nH]nc(-c2cccc(Cl)c2)c1C#N | 23% | -1% | -2% | 2 | 16 | -6%
O=C(CSc1ccccc1C(=O)O)NCC1CCCCC1 | 94% | 0% | 17% | 2 | 17 | 12%
CC(=O)Nc1ccc(-c2csc(NCc3ccccc3)n2)cc1 | -19% | -1% | 6% | 25* | 62* | 0%
N/C(Cc1ccc(Cl)cc1Cl)=N\OC(=O)Cc1ccccc1 | -19% | -115% | 9% | 20* | 22 | 108%
CC(C)c1ccc(NC(=S)N2CCCC2)cc1 | -8% | 1% | 80% | 61* | 156* | 11%
CCOC(=O)c1ccc(NC(=O)Nn2cnnc2)cc1 | 32% | 2% | 39% | 9 | -1 | -10%
S=C(NCCCn1ccnc1)NC1CCCCC1 | -18% | 8% | -3% | -6 | -11 | -7%
COc1ccccc1OC(=O)c1ccc(S(=O)(=O)N(C)C)cc1 | -22% | -10% | / | -1 | -7 | -12%
Cc1cc(NC(=O)c2ccc(Cl)cc2)no1 | 15% | -4% | 107% | 32* | 59* | -1%
O=C1CCCN1CCC1CCN(C2CC(=O)N(Cc3ccc(N4CCCC4=O)cc3)C2=O)CC1 (stereo unspecified) | / | -16% | ? | -1 | -6 | 0%
CCN(CC)S(=O)(=O)c1ccc(NC(=O)CSc2nnc(-c3cccc(OC)c3)n2C)cc1 | ? | 17% | 10µM* | -1 | -1 | -1%
Cc1ccc(-n2nc3ccc(N)cc3n2)c(C)c1 | 1.7µM* | 1% | 98% | 17* | / | -15%
SMILES | Pf growth 96h | SARS PLpro yeast | Pf growth 48h | Cycloheximide cs | Shiga inhibitor | AMA1 RON2 block
CCOc1ccc(Cc2nnc(SCC(=O)c3ccc(OC)cc3)o2)cc1 | 12µM* | 4% | -16% | -1 | -9 | 22%
CSc1ccccc1OCc1cc(C(=O)NC2CCOC2)no1 (stereo unspecified) | 41% | -3% | 7% | 49* | 49* | -16%
COc1cc(OC)c(OC)cc1CCC(C)NCCC(c1ccccc1)c1ccccc1 (stereo unspecified) | 2.1µM* | 0% | 4.1µM* | -3 | -15 | ?
FC(F)(F)c1cccnc1Oc1ccc(C2=NCCS2)cc1 | 2.6µM* | 0% | ? | 30* | 59* | -13%
CN(CC(=O)Nc1ccc(F)cc1)C(=O)COC(=O)c1cccc(N(C)C)c1 | 299% | 10% | 192% | / | / | -5%
Cc1cc(C)cc(NC(=O)Nc2ccccc2N2CCCCC2)c1 | ? | -1% | ? | 2 | 13 | 3%
CCCCN(C)C(=O)CCC(=O)Nc1ccc2nc(N3CCN(C)CC3)cc(C)c2c1 | -3% | -4% | 14% | 1 | -9 | 5%
